# Experimental data reported in PubChem BioAssay (Tox21).
# Several values for one entry are separate records, joined by “and”; a condition that tells them apart may be missing. Identical values can stand only once. A number with no mark means an inactive call. Results filed as inconclusive are left out. Activity calls are given as the source filed them. Unless noted, calls come from the whole dose curve.
# Test: qHTS assay to identify small molecule antagonists of the sonic hedgehog signaling (Shh) pathway - cell viability counter screen (AID 1259367; active = well fitted cell-killing curve with a large enough effect in the repeat runs; note: nearly all actives have a fitted effect of over 55% in size; note: potency is the fitted concentration of half-maximal effect)
# Conditions: NIH/3T3 Gli1-Luc viability, CellTiter-Fluor, 24 h; series mostly up to 92.4 µM; viability change, negative = cytotoxic: at the top concentration
# Outline: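 Using CellTiter-Fluor, viability of Gli1-Luc reporter 3T3 cells is read by fluorescence in the wells used for the Shh luciferase assay. Treatment lasts 23 hr with conditioned medium, then reagent 1 hr at 37C.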
# % is set by controls: 0 for no effect and ±100 for the full control effect.
Structure (SMILES),"viability change, negative = cytotoxic",Potency
COc1cccc(O)c1,-9.77%,–
CCCCNc1c(C(=O)OCC)c(C)nc2c1cnn2CC,-5.79% [at 42.5 µM],–
O=S(=O)(O)CCCN1CCOCC1,0.103%,–
CCCCCCCCCCCCCc1ccccc1,-2.46% [at 42.5 µM],–
CC1=CCC(=O)O1,0.314%,–
CCC(=O)CC(C)CC (configuration not stated),2.54% [at 0.349 µM],–
Cc1ccc2ccc3cccc4ccc1c2c34,10.1%,–
O=S(O)O,0.928% [at 19 µM],–
O=C=NCc1cccc(CN=C=O)c1,-1.32% [at 19 µM],–
CCN(CC)CCSC(=O)C(c1ccccc1)c1ccccc1,-9.2% [at 42.5 µM],–
CC(=O)c1ccccc1N,0.435%,–
C=CC(=C)CC/C=C(\C)CCC=C(C)C,-4.46% [at 19 µM],–
c1ccc(Nc2cccc3ccccc23)cc1,–,inactive
OCCC(O)CO (configuration not stated),0.0671%,–
Cc1cc(C)c(C=O)c(C)c1,-0.189%,–
CNC(=S)NN,–,17.2 µM (active)
CCCCCCCC(C)=O,0.774%,–
C/C=C/C(=O)Oc1c(CCCCCC(C)C)cc([N+](=O)[O-])cc1[N+](=O)[O-],–,54.5 µM (active)

Structure (SMILES),"viability change, negative = cytotoxic",Potency
CCc1cccc(CC)c1N(COC)C(=O)CS(=O)(=O)O,4.56%,–
C/C=C/C(=O)C1=C(C)CCCC1(C)C,-5.15%,–
CCN(CC)c1cccc(C)c1,0.0453%,–
CC(C)=C1CC[C@@H](C)CC1=O,-0.11%,–
CN(Cc1cc(Br)cc(Br)c1N)C1CCCCC1,4.9% [at 42.5 µM],–
C(=C/c1ccccc1)/c1ccccc1,1.76%,–
CCCCCCCC/C=C\CCCCCCCC(=O)N(C)CC(=O)O,4.78%,–
CC=O,–,28.6 µM (active)
CCCCCCCCCCCCCC[n+]1ccccc1,–,61.1 µM (active)
Cc1cc(=O)[nH]c(=O)[nH]1,1.06%,–
CCCCCCCC/C=C\CCCCCCCC(=O)OCCOC(=O)CCCCCCC/C=C\CCCCCCCC,-3.63%,–
CSc1ccc2c(c1)N(CCC1CCCCN1C)c1ccccc1S2 (configuration not stated),–,21.6 µM (active) and 29.8 µM (active)
Cn1cnc2ncnc(N)c21,3.6% [at 42.5 µM],–
COc1ccc(C#N)cc1,4.43%,–
CCc1cccc(C)c1,-0.227%,–
CC(C)=CC1CC(C)CCO1 (configuration not stated),3.56%,–
CCCCCCCCCCCCCOP(=O)(O)O,3.7%,–
O=C1OC(=O)c2ccc3c4c(ccc1c24)C(=O)OC3=O,3.59%,–

# Test: qHTS assay to identify small molecule agonists of the sonic hedgehog signaling (Shh) pathway (AID 1259368);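 note: NIH/3T3-derived 3T3Gli1-Luc cells carrying a stable Gli1-driven firefly luciferase reporter; nearly all actives have a fitted effect of over 15% in size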
# Conditions: NIH/3T3 Gli1-Luc reporter, luciferase, 24 h; series mostly up to 92.4 µM; activity change: at the top concentration
# Outline: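 NIH/3T3-derived 3T3Gli1-Luc cells with stably integrated Gli1-driven firefly luciferase, 2,000 cells/well, compounds added after 4 hr. Incubated 24 hr at 37C, 5% CO2; luminescence read after 30 min with luciferase reagent at room temperature.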
Structure (SMILES),activity change,Potency
COc1cccc(O)c1,-1.04%,–
CCCCNc1c(C(=O)OCC)c(C)nc2c1cnn2CC,"0.734% [at 42.5 µM, hits give high values]",–
O=S(=O)(O)CCCN1CCOCC1,0.159%,–
CCCCCCCCCCCCCc1ccccc1,"0.184% [at 42.5 µM, hits give high values]",–
CC1=CCC(=O)O1,0.606%,–
CCC(=O)CC(C)CC (configuration not stated),"-0.87% [at 0.349 µM, hits give high values]",–
Cc1ccc2ccc3cccc4ccc1c2c34,1.59%,–
O=S(O)O,"-1.4% [at 18.9 µM, hits give high values]",–
O=C=NCc1cccc(CN=C=O)c1,"-1.18% [at 18.9 µM, hits give high values]",–
CCN(CC)CCSC(=O)C(c1ccccc1)c1ccccc1,"0.0803% [at 42.5 µM, hits give high values]",–
CC(=O)c1ccccc1N,0.302%,–
C=CC(=C)CC/C=C(\C)CCC=C(C)C,"0.047% [at 18.9 µM, hits give high values]",–
c1ccc(Nc2cccc3ccccc23)cc1,–,inactive
OCCC(O)CO (configuration not stated),0.588%,–
Cc1cc(C)c(C=O)c(C)c1,-1.75%,–
CNC(=S)NN,-11.8%,–
CCCCCCCC(C)=O,-0.0308%,–
C/C=C/C(=O)Oc1c(CCCCCC(C)C)cc([N+](=O)[O-])cc1[N+](=O)[O-],-12.3%,–

Structure (SMILES),activity change,Potency
CCc1cccc(CC)c1N(COC)C(=O)CS(=O)(=O)O,-0.167%,–
C/C=C/C(=O)C1=C(C)CCCC1(C)C,0.623%,–
CCN(CC)c1cccc(C)c1,2.08%,–
CC(C)=C1CC[C@@H](C)CC1=O,0.386%,–
CN(Cc1cc(Br)cc(Br)c1N)C1CCCCC1,"1.14% [at 42.5 µM, hits give high values]",–
C(=C/c1ccccc1)/c1ccccc1,-0.221%,–
CCCCCCCC/C=C\CCCCCCCC(=O)N(C)CC(=O)O,1.99%,–
CC=O,-9.95%,–
CCCCCCCCCCCCCC[n+]1ccccc1,-11.9%,–
Cc1cc(=O)[nH]c(=O)[nH]1,0.213%,–
CCCCCCCC/C=C\CCCCCCCC(=O)OCCOC(=O)CCCCCCC/C=C\CCCCCCCC,0.338%,–
CSc1ccc2c(c1)N(CCC1CCCCN1C)c1ccccc1S2 (configuration not stated),–,inactive
Cn1cnc2ncnc(N)c21,"0.261% [at 42.5 µM, hits give high values]",–
COc1ccc(C#N)cc1,0.871%,–
CCc1cccc(C)c1,-0.412%,–
CC(C)=CC1CC(C)CCO1 (configuration not stated),-0.878%,–
CCCCCCCCCCCCCOP(=O)(O)O,-2.32%,–
O=C1OC(=O)c2ccc3c4c(ccc1c24)C(=O)OC3=O,0.132%,–

# Test: qHTS assay to identify small molecule antagonists of the sonic hedgehog signaling (Shh) pathway (AID 1259369); note: nearly all actives have a fitted effect of over 45% in size; note: potency is the fitted concentration of half-maximal effect
# Conditions: NIH/3T3 Gli1-Luc reporter, Shh antagonist, luminescence 24 h; series mostly up to 92.4 µM; activity change, negative = inhibition: at the top concentration
# Outline: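 NIH/3T3-derived Gli1-Luc reporter cells plated 4 h, dosed with compound, then stimulated with conditioned medium for 24 h at 37 C. Firefly luciferase luminescence read after 30 min with detection reagent at room temperature.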
Structure (SMILES),"activity change, negative = inhibition",Potency
COc1cccc(O)c1,-19.5%,–
O=S(=O)(O)CCCN1CCOCC1,-6.38%,–
CCCCCCCCCCCCCc1ccccc1,-1.63% [at 42.5 µM],–
CCC(=O)CC(C)CC (configuration not stated),19.5% [at 0.349 µM],–
Cc1ccc2ccc3cccc4ccc1c2c34,0%,–
O=S(O)O,12.9% [at 19 µM],–
O=C=NCc1cccc(CN=C=O)c1,11.1% [at 19 µM],–
CCN(CC)CCSC(=O)C(c1ccccc1)c1ccccc1,–,23.7 µM (active)
CC(=O)c1ccccc1N,8.13%,–
c1ccc(Nc2cccc3ccccc23)cc1,–,30.6 µM (active)
OCCC(O)CO (configuration not stated),28%,–
Cc1cc(C)c(C=O)c(C)c1,-6.1%,–
CNC(=S)NN,–,3.44 µM (active)
CCCCCCCC(C)=O,27.2%,–
C/C=C/C(=O)Oc1c(CCCCCC(C)C)cc([N+](=O)[O-])cc1[N+](=O)[O-],–,2.17 µM (active)
CCc1cccc(CC)c1N(COC)C(=O)CS(=O)(=O)O,18.2%,–
CCN(CC)c1cccc(C)c1,20.4%,–
CN(Cc1cc(Br)cc(Br)c1N)C1CCCCC1,28.2% [at 42.5 µM],–
C(=C/c1ccccc1)/c1ccccc1,0%,–
CCCCCCCC/C=C\CCCCCCCC(=O)N(C)CC(=O)O,0%,–
CC=O,–,0.0161 µM (active)
CCCCCCCCCCCCCC[n+]1ccccc1,–,0.0049 µM (active)
CCCCCCCC/C=C\CCCCCCCC(=O)OCCOC(=O)CCCCCCC/C=C\CCCCCCCC,-12.5%,–
CSc1ccc2c(c1)N(CCC1CCCCN1C)c1ccccc1S2 (configuration not stated),–,5.43 µM (active) and 11.9 µM (active)
Cn1cnc2ncnc(N)c21,7.88% [at 42.5 µM],–
COc1ccc(C#N)cc1,8.18%,–
CCc1cccc(C)c1,0.295%,–
CC(C)=CC1CC(C)CCO1 (configuration not stated),18.4%,–
CCCCCCCCCCCCCOP(=O)(O)O,2.93%,–
O=C1OC(=O)c2ccc3c4c(ccc1c24)C(=O)OC3=O,24.8%,–
